Data taken from PubChem BioAssay (NCI).
This is part of a sample that, as a whole, favours compounds with a hit. Of some 83,000 tested, about 20% had one in any assay.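 Plates (96-well) were seeded with cells, treated with compound at one concentration, and incubated for 48 hours before percent growth was determined.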 A number with no mark means an inactive call. The source made the active and inactive calls. Rule for the calls: active = growth percent below 10; inactive = the rest.

Tested on: HL-60(TB) leukemia
Assay: NCI-60 one-dose screen, 48 h (100 = growth as untreated, 0 = no growth, -100 = all killed)
Conditions: 10 µM unless noted

Structure (SMILES) | growth
COc1cnc2c(c1)C(=O)c1c-2n(CCCNCCN2CCOCC2)c(=O)c2cc([N+](=O)[O-])ccc12 | -15.7% (active)
CCn1cc(CNc2ccc(C(=O)Nc3ccc4ccccc4c3)cc2)c(C)n1 | 79.8%
CC/C=C1/C(=O)C=C[C@@H]1C/C=C\CCCC(=O)OC | 5.31% (active)
C/C(=C(/c1ccc(O)cc1)c1ccc(OCCN2CCCC2)cc1)c1ccccc1 | 45.1%
O=c1c2c3c(sc2n2c(CCl)nnc2n1Cc1ccccc1)CCCC3 | -59.8% (active)
CC(=O)c1ccc(N=C(C#N)C2=C(O)c3ccccc3C2=O)cc1 | 86.2%
COC(=O)c1ccc(NC(=O)CCl)cc1 | 81.6%
Cc1cc2nc3[nH]c4ccccc4c3nc2cc1C | 55.2%
COc1ccc(NC(=O)CSc2nnc(-c3cc(-c4ccc(S(N)(=O)=O)cc4)nc4ccccc34)n2-c2ccccc2)cc1 | 65.1%
Cc1ccc(Nc2ccc(Nc3ccc(C)cc3)c3c2C(=O)c2cccc(O)c2C3=O)cc1 | 94.3%
COc1cc(NS(=O)(=O)c2ccc(-c3cnc(C4CC4)o3)cc2)ccc1F | 1.92% (active)
COc1ccc(OC)c(NC2=C(SCCc3ccccc3)C(=O)c3ccccc3C2=O)c1 | 93.4%
C[C@@H]1CC[C@@H]2[C@@H]1[C@H](OC(=O)/C=C/c1ccccc1)[C@]1(c3ccccc3)C[C@@H](NC(=O)CO)[C@@]2(C)O1 | 97.7%
Nc1nc(-c2ccnc(Cl)c2)nn1-c1nc2ccccc2s1 | 107%
COc1ccc(C2=CC(c3cc(OC)c(OC)c(OC)c3)n3ncnc3N2)cc1 (stereo not given) | -29.9% (active)
COc1ccc(NC(=O)CCn2cnc3c(cc(-c4ccccc4)n3-c3ccccc3)c2=O)cc1 | 95.9%
CS(=O)(CCCCN=C=S)=NC(=O)c1c(F)c(F)c(F)c(F)c1F (stereo not given) | 72.5%
Nc1cc2nc3ccccc3sc-2cc1=O | 6.95% (active)
O=C(Cc1ccc(Nc2ccnc(C(F)(F)F)c2)cc1)N/N=C/c1ccccc1O | 69.1%
CCN(CC)c1ccc(C2CC(c3cc(OC)c(OC)c(OC)c3)=NN2)cc1 (stereo not given) | -35.1% (active)

Structure (SMILES) | growth
[2H]C([2H])([2H])Oc1ccc(/C=C/C(=O)/C=C(O)/C=C/c2ccc(OC([2H])([2H])[2H])c(OC([2H])([2H])[2H])c2)cc1OC([2H])([2H])[2H] | 54.5%
O=c1oc2c(cc1-c1ccc(F)cc1)C(O)Oc1ccccc1-2 (stereo not given) | 101%
CC(=O)CC(=O)SC1=NCCS1 | 107%
Cc1ccc(-c2n[nH]c(=O)c3noc(-c4ccc(C)cc4)c23)cc1 | 6.11% (active)
CCCCCCN1CSC(=S)N(CCCCCC)C1 | 112%
O=C(O)CCCn1c(SCc2c(Cl)cccc2Cl)nc2ccsc2c1=O | -4.86% (active)
COc1ccc(/C(C)=C(\c2ccc(Cl)cc2)c2ccc(OCCN3CCCC3)cc2)cc1F | 0.205% (active)
Nc1nc(C(=O)N/N=C/c2ccc(F)cc2)nn1-c1ccc(S(N)(=O)=O)cc1 | 99.5%
N#CC1(C#N)C2=C(CCCC2)NC(c2c(F)cccc2Cl)C1(C#N)C#N (stereo not given) | 6.9% (active)
COc1ccc(-c2ccc3c(N4CCOC[C@@H]4C)nc(N4CCOC[C@@H]4C)nc3n2)cc1CO | 22.6%
CN(C)CCCNCc1ccc(-c2ccc(F)c(Cl)c2)o1 | -4.95% (active)
CCC(=O)C1C(=O)c2ccccc2C1=O | 75.3%
CCOC(=O)c1c(NC(=O)c2ccccc2)sc2c(O)c(CN(CC)CC)ccc12 | 0.395% (active)
COc1ccc2c(c1)/C(=C1\S/C(=N/c3nnc(C)s3)NC1=O)C(=O)N2Cc1ccc(Cl)cc1 | 53.8%
COc1cc(OC)c(/C=C/c2c3ccccc3cc[n+]2C)c(OC)c1 | -25.1% (active)
Cc1c(Cl)cccc1NC(=O)c1sc2nc3c(cc2c1N)CCCCCC3 | -15.9% (active)
CC(=O)c1c[nH]c2ccc(-c3ccnc(Nc4ccc(NC(=O)C5CCCC5)c(CN5CCOCC5)c4)n3)cc12 | -31.5% (active)
CCc1c2c(nc3ccc(OC(=O)OCc4ccc(B5OC(C)(C)C(C)(C)O5)cc4)cc13)-c1cc3c(c(=O)n1C2)COC(=O)[C@]3(O)CC | 12%
O=[N+]([O-])/C(=C/c1ccccc1)c1ccccc1 | 85.6%
O=C1Nc2ccc(Cl)cc2/C1=C/c1ccc[nH]1 | 102%
